Measured values published in PubChem BioAssay (NCATS).
Where “and” joins values, the source holds several entries; their conditions need not be identical. Equal values may be shown once. Results filed as inconclusive are left out. Unmarked numbers belong to inactive results. Calls of active or inactive are those of the source. The call rests on the fitted dose curve; in most records, active means well fitted cell-killing curve with a large enough effect; inconclusive means small, poorly fitted or top-dose-only effect; inactive means flat fitted curve, though single readings scatter.

Assay: Cellular viability qHTS for adrenocortical cancer (ACC) cell line SW-13 (AID 1963989); further: nearly all actives have a fitted effect of over 65% in size;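 on activity (max response): cells grown in serum-free medium with ITS supplement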
Settings: SW-13 ACC cells viability, CellTiter-Glo, 48 h; activity (max response): stronger effect = lower value
Description: PI: Naris Nilubol, MD Surgical Oncology Program, National Cancer Institute (NCI) National Institute of Health (NIH), Bethesda, Maryland Adrenocortical cancer (ACC) is a rare malignancy with poor survival outcomes and few treatment options. Currently, mitotane is the only FDA-approved therapy for ACC. Although adjuvant radiation therapy is rarely utilized, it has the potential to improve survival in select cases. Through a quantitative high-throughput drug screen (qHTS), we identified auranofin (AF), a thioredoxin reductase (TXNRD) inhibitor, as a promising candidate drug. This study aims to evaluate whether AF can enhance the efficacy of radiation therapy in the treatment of ACC. Two human ACC cell lines, SW-13 and NCI-H295R, were screened using the National Center for Advancing Translational Sciences (NCATS) Pharmaceutical Collection (NPC) and the Mechanism Interrogation PlatE (MIPE) library (~4,991 compounds). CellTiter-Glo (Cat # G7570, Promega, Madison, WI) was utilized to measure cell viability. Described herein are the results of the corresponding viability assay.
PROTOCOL TABLE (as described by Inglese J, Shamu CE and Guy RK. 2007) SEQUENCE No. (e.g., 1, 2, 3, etc.); […] (e.g., Cells, Incubation, Reagent, etc.); VALUE; DESCRIPTION. 1; Cells; 5 uL; white, solid-bottom, 1536-well tissue-culture treated plates. 2; Time; overnight culture at 37C with 5% CO2. 3; Compounds and control; 23 nL; Kalypsis pin tool (Wako USA) equipped with a 1536-well pin head to transfer to the assay plates. 4; Time; 48 hours; 37C with 5% CO2. 5; Reagent; 4 uL; CellTiter-Glo luminescent substrate mix. 6; Time; 20 min at room temperature. 7; Detection; Luminescence; ViewLux plate reader NOTES (numbers refer to Sequence numbers above) 1. SW13 cells were harvested from a T175 flask and resuspended in ITS-supplemented DMEM serum-free medium at a concentration of 300 000 cells/mL. Then 5 uL of resuspended cells were dispensed into each well of white, solid-bottom, 1536-well tissue-culture-treated plates using a multidrop combi dispenser. The plates were covered with stainless steel gasket lids. 2-3. The plates were cultured overnight at 37C with 5% CO2. Twenty-three nL of compounds (eight selected concentrations from the NPC / MIPE) or positive control (10 mM stock of bortezomib) in DMSO was transferred to each well of the assay plate using a pin tool (Kalypsys, San Diego, CA, USA). The final concentration of the compounds in the 5 uL assay volume ranged from 0.5 nM to 46 uM. 4-6. After 48 hours of incubation at 37C and 5% CO2, 4 uL of CellTilter-Glo luminescent substrate mix (Promega, Madison, WI, USA) was added to each well. Then the plates were incubated for 20 minutes at room temperature. 7. After incubation, luminescence was measured using a ViewLux plate reader (PerkinElmer, Waltham, MA, USA) with a clear filter was used to measure the number of metabolically competent cells. To determine compound activity in the qHTS assay, the titration-response data for each sample was plotted and modeled by a four-parameter logistic fit yielding IC50 and efficacy (maximal response) values. […] REFERENCES: Inglese J, Shamu CE and Guy RK, Reporting data from high throughput screening of small molecule libraries, Nature Chemical Biology, 2007, 3(8): 438-441. doi.org/10.1038/nchembio0807-438.
On the % scale 0 is the no-effect control and ±100 the full control effect.

Structure (SMILES) | activity (max response) | Potency
O=S(=O)(c1cccc2cnccc12)N1CCCNCC1 | 2.02% and -0.384% | –
CN1CCN(Cc2ccc(Nc3ncc(Cl)c(Nc4ccccc4S(=O)(=O)N(C)C)n3)cc2)CC1 | – | 0.75 µM (active)
COc1cccc(OCCCN)c1-c1cc(Nc2cnc(C#N)cn2)n[nH]1 | -3.44% | –
CC(/C=C/[C@@H]1C[C@]1(C)c1ccc2c(c1)C(C)(C)CCC2(C)C)=C\C(=O)O | -5.24% | –
Cc1ccc(S(=O)(=O)OCC(=O)Nc2ccc(C(=O)O)c(O)c2)cc1 | 6.62% | –
CC1(C)S[C@@H]2[C@H](NC(=O)C(c3ccccc3)S(=O)(=O)O)C(=O)N2[C@H]1C(=O)O (stereo not given in full) | 8.35% | –
C[C@@H](O[C@H]1OCCN(Cc2n[nH]c(=O)[nH]2)[C@H]1c1ccc(F)cc1)c1cc(C(F)(F)F)cc(C(F)(F)F)c1 | – | 18.4 µM (active)
O=C1NC(=O)/C(=C/c2ccc(-c3ccc(F)cc3O)o2)S1 | – | 28.2 µM (active)
N#Cc1ccnc(N2C(=O)CC[C@H]2C(=O)N(c2cncc(F)c2)[C@H](C(=O)NC2CC(F)(F)C2)c2ccccc2Cl)c1 | 6.3% | –
Nc1ccc(C(=O)c2cc3c(ccc4ccccc43)[nH]2)cc1 | – | 2.24 µM (active)
CN[C@@H]1[C@H](O[C@H]2[C@H](O[C@@H]3[C@@H](O)[C@H](O)[C@@H](N=C(N)N)[C@H](O)[C@H]3N=C(N)N)O[C@@H](C)[C@]2(O)C=O)O[C@@H](CO)[C@H](O)[C@H]1O | 6.19% | –
CCN1CCN(C(=O)N[C@@H](C(=O)N[C@@H]2C(=O)N3C(C(=O)O)=C(CSc4nnnn4C)CS[C@H]23)c2ccc(O)cc2)C(=O)C1=O | 5.63% and -4.45% | –
C[C@H](CN(C)C)Oc1nc(Nc2cc3cccc(Cl)c3cn2)cnc1C#N | -6.08% | –
CCNC(=O)c1noc(-c2cc(C(C)C)c(O)cc2O)c1-c1ccc(CN2CCOCC2)cc1 | – | 0.0708 µM (active)
CCCCOCCOc1nc(-c2ccc(C(=O)O)c(F)c2)sc1C | -9.17% | –
CCOCc1nc2c(N)nc3ccccc3c2n1CC(C)(C)O | -23.1% | –
CCN(CC)CCNC(=O)c1ccc(N)cc1 | 13% | –
CN[C@@H](C)C(=O)N[C@H](C(=O)N1CCC[C@H]1C(=O)Nc1sc(-c2ncco2)nc1-c1ccccc1)C1CCCCC1 | -5.71% | –
NCCc1ccn[nH]1 | 3.59% | –
Oc1c(Cl)cc(Cl)c(Cl)c1Cc1c(O)c(Cl)cc(Cl)c1Cl | – | 1.84 µM (active)

Structure (SMILES) | activity (max response) | Potency
N[C@H](CSC(c1ccccc1)(c1ccccc1)c1ccccc1)C(=O)O | -17.5% | –
OC(CCN1CCCCC1)(c1ccccc1)C1CC2C=CC1C2 (stereo not given) | -4.13% and -26% | –
C1CCC(C(CC2CCCCN2)C2CCCCC2)CC1 (stereo not given) | – | 7.08 µM (active)
CC1(C)NC(=O)N(c2ccc([N+](=O)[O-])c(C(F)(F)F)c2)C1=O | -3.44% and -9.93% | –
CN1C(=O)C(Cc2c[nH]c3ccccc23)NC1=S (stereo not given) | 7.04% | –
CC(C)c1ccc2oc3nc(N)c(C(=O)O)cc3c(=O)c2c1 | -3.22% and -4.54% | –
Nc1nc(F)nc2c1ncn2[C@@H]1O[C@H](COP(=O)(O)O)[C@@H](O)[C@@H]1O | -12.7% | –
CC1(C)CC(=O)c2c(C(F)(F)F)nn(-c3ccc(C(N)=O)c(NC4CCC(OC(=O)CN)CC4)c3)c2C1 (stereo not given) | – | 0.282 µM (active)
COC(=O)/C=C/C(=O)OC | -9.41% | –
Cc1cccc(C)c1NC(=O)CC12CCCN1CCC2 | 1.71% | –
CC[C@H](Nc1ncnc2nc[nH]c12)c1nc2cccc(F)c2c(=O)n1-c1ccccc1 | -2.88% | –
CNC(=O)c1cc(COc2nnc(Nc3ccc(Cl)cc3)c3ccoc23)ccn1 | -21.4% | –
CN1CCN2c3ncccc3Cc3ccccc3C2C1 (stereo not given) | -3.47% | –
Cc1ccc(C(C)C)cc2c(C)ccc1-2 | 0.775% | –
COc1cc(/C=C(\C#N)C(=O)Nc2nnc(C(F)(F)F)s2)ccc1OCc1ccc(C(F)(F)F)cc1C(F)(F)F | -15.8% | –
CC1(C)CN(C(=O)c2ccc(-c3cccc4nc(NC(=O)C5CC5)nn34)cc2)C1 | 2.66% | –
CC(C)NC[C@@H](O)COc1ccc(CC(N)=O)cc1 | 7.4% | –
Cn1ncc(NC(=O)c2nc(-c3c(F)cccc3F)sc2N)c1N1CC[C@@H](N)[C@H](F)CC1 | – | 25.1 µM (active)
Cc1cc2cc3c(C)cc(=O)oc3c(C)c2o1 | 0.204% and 7.11% | –
CO[C@@]1(NC(=O)Cc2cccs2)C(=O)N2C(C(=O)O)=C(COC(N)=O)CS[C@@H]21 | 12.4% | –
